Assay outcomes (PubChem BioAssay)
STAT1 inh = reduces IFN-gamma driven STAT1 reporter signal. NIH 3T3 STAT1-luciferase reporter, luminescence. inhibition, % at 5.5 µM. hit rate 0.35% among 200,000. AID 920;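 active = inhibition above a set limit, the mean inhibition across all tested compounds plus 3 SD, cut at about 34% in these data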;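 note: 0% = IFN-gamma with DMSO and 100% = IFN-gamma with 300 µM nifuroxazide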
STAT3 blocker = STAT3 signaling inhibition. AID 862. U3A cells, IL-6 STAT3-luciferase reporter, luminescence; host cell line lacks STAT1. hit rate 0.89% among 190,000. inhibition, % at 5.5 µM;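 active = inhibition above the mean inhibition across all screened compounds plus 3 SD, cut at about 44% in these data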;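 note: 0% = DMSO only wells and 100% = 100 µM nifuroxazide control wells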
HSF1 inh = HSF1 inhibition; hit rate 0.77% among 300,000; AID 2098; NIH3T3-HGL HSE-luciferase, MG132-induced, luminescence 8 h; stronger effect = lower value; activity change, negative = inhibition, % at 7.5 µM (by protocol);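 active = more than half of replicate wells show activity change below -50%, luminescence cut by over half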;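 note: luciferase reports HSF-1 transcriptional activity via heat shock element; 0% = median of DMSO wells and -100% = zero luminescence signal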
HSP90 refold inh = blocks HSP90-mediated luciferase refolding in reticulocyte lysate; Rabbit reticulocyte lysate, luciferase refolding luminescence, 3 h; inhibition, % at 5.6 µM; hit rate 0.91% among 290,000;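 active = inhibition above the screen-wide mean plus 3 SD, computed separately per campaign, cut at about 16% in these data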;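 note: 0% = DMSO wells and 100% = 60 µM geldanamycin wells; inhibitors lower the luminescence because luciferase stays unfolded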
PPC-1+TRAIL kill = PPC-1 cancer cell killing with TRAIL present; PPC-1 cells + TRAIL, ATPLite viability luminescence; cell killing (% activity), % at 4 µM or 5 µM; hit rate 0.41% among 220,000;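 active = cell killing above 50% in the first pass at 4 µM, then a duplicate retest at 5 µM averaging 50% or more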;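 note: plate controls were cells with TRAIL plus DMSO for no effect and medium-only wells lacking cells for full effect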
TRAIL sens C8 = sensitizes caspase-8 expressing cells to TRAIL; inhibition (viability loss, TRAIL sensitization), % at 10 µM; AID 624354; NB7+C8 cells + TRAIL, ATPlite viability luminescence; hit rate 1% among 360,000;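 active = compounds causing at least 50% loss of cell viability in the single-dose screen, relative to plate controls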
* marks the source's active call; other numbers are inactive results; · = no result given. In the library only some 2.4% were active in any assay of this set; here they are far more common.

SMILES	STAT1 inh	STAT3 blocker	HSF1 inh	HSP90 refold inh	PPC-1+TRAIL kill	TRAIL sens C8
N#C/C(=C\c1ccc([N+](=O)[O-])cc1)c1ccccn1	-36	22	49	3	-21	11
CC(C(=O)NC1CC(C)(C)NC(C)(C)C1)c1ccc([N+](=O)[O-])cc1 (centres undefined)	-10	7	-59*	-3	7	-3
Cc1cccc(C)c1NC(=O)C(c1ccccc1OC(F)(F)F)N1CCN(C)CC1 (centres undefined)	·	·	·	·	·	-6
CCOC(=O)/C(=C\c1ccc(OC(F)F)cc1)C1=Nn2c(nnc2-c2ccc(Cl)cc2)SC1	5	5	-83*	-1	29	94*
CCCC(=O)Nc1ccc(C2C(=O)c3ccccc3C2=O)cc1	·	·	4	7	·	76*
CCc1ccc(/C=C/C(=O)C2C(=O)c3ccccc3C2=O)cc1	39*	52*	14	4	24	91*
CC(=N/O)/C(C)=N\NC(=O)c1ccccn1	-2	-8	-66*	3	29	43
CC1(O)CC(C)(C)C(C#N)C(=O)N1 (centres undefined)	·	·	·	·	·	-12
COc1ccc(/C=C2\SC(=Nc3ccccc3)NC2=O)cc1	·	·	-7	1	·	·
CCN(CC)C(=O)c1nn(-c2ccccc2)c2c1C1CCC2(C)C1(C)C (centres undefined)	0	2	8	4	-3	51*
Cc1cc(C)c(C#N)c(SCC(=O)NC(C)(C)C)n1	6	17	-65*	-2	5	15
Cc1c(Cl)cccc1NC(=O)c1cccc(OC(F)F)c1	-9	8	-72*	2	32	2
CC(C)[C@H](NC(=O)OC(C)(C)C)c1cc(C(=O)NCCc2c[nH]c3ccccc23)c(N)s1	·	·	·	·	·	-3
COc1cccc(-c2cc(NC=O)c3ncc(-c4ccc(C(C)=O)cc4)n3c2)c1	·	·	·	·	·	16
Cc1ccc(Nc2nc(N)c3ccccc3n2)cc1Cl	·	·	-11	8	·	69*
Clc1ccc(-c2nc3n(n2)Cc2ccccc2-3)cc1	-42	8	26	2	22	59*
O=C(Nc1ccc2c(c1)OCO2)c1ccc2nc([C@@H]3O[C@H](CO)[C@H](O)[C@H](O)[C@H]3O)[nH]c2c1	·	·	·	·	·	-1
CCCN=Cc1ccc(O)cc1	-6	-1	-10	1	18	-6
O=C(CSC(=S)N1CCCCC1)Nc1ncc2c(n1)CC(c1ccco1)CC2=O (centres undefined)	·	·	2	-2	16	6
O=C1c2ccccc2C(=O)c2cc(N3CCCCC3)ccc21	·	·	·	·	·	86*
Cc1ccc(CNC(=O)CN(C2CCCCC2)S(C)(=O)=O)cc1	-4	1	-3	-2	20	-8
COC(=O)c1sc(NC(=S)NC(=O)c2ccccc2C)nc1C	-19	7	2	0	2	51*
CC1(C(=O)NS(=O)(=O)c2cccs2)CCN1C(=O)CCc1ccc(Cl)cc1Cl (centres undefined)	·	·	·	·	·	-2
O=C(/C=C/c1ccccc1)NC(NC(=S)Nc1ccc(Cl)cc1)C(Cl)(Cl)Cl (centres undefined)	2	13	3	0	-18	52*
COc1ccc(/C=C/C(=O)O/N=C(\N)c2ccccn2)cc1OC	·	·	·	·	·	12
COc1ccc(CCNC(=O)c2ccc(N(C)S(=O)(=O)c3ccc(C)cc3)cc2)cc1	2	-8	-55*	-1	14	-8
O=C(NCCN1CCCCC1)Nc1ccc(F)cc1	·	·	-6	1	·	3
COc1cc(C(=O)Oc2ccccc2/C=N/NC(=O)c2ccc(C)c(Cl)c2)cc(OC)c1OC	-1	4	-1	-6	52*	41
O=C(Nc1ccc(F)cc1)C(c1ccccc1OC(F)(F)F)N1CCN(C(=O)c2ccco2)CC1 (centres undefined)	·	·	·	·	·	-23
C=CCOC(=O)C1=C[C@H](c2ccccc2)[C@@H](CCCO)[C@H](OCC)O1	16	·	2	6	-4	-26
